The values below come from PubChem BioAssay (EPA / NIEHS).

Read-out in experiment [1]: Interleukin-1 alpha (IL1a), IL1A (gene 3552)
As to the kind of experiment: BSK_KF3CT_IL1a: BioMAP Diversity Plus: KF3CT Assay for Interleukin-1 alpha (IL1a) Biomarker Activity (AID 2283070). As to conditions: primary human keratinocytes with fibroblasts; actives raise or lower the signal. Summed up:
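Human keratinocyte plus foreskin fibroblast primary co-culture, sampled 24 h after chemical dosing. IL-1a measured by ELISA; responses fitted bidirectionally against DMSO baseline (negative control), so gain or loss of signal both count.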

Read-out in experiment [2]: TIMP metallopeptidase inhibitor 2 (TIMP2), TIMP2 (gene 7077)
Briefly: BSK_KF3CT_TIMP2: BioMAP Diversity Plus: KF3CT Assay for TIMP metallopeptidase inhibitor 2 (TIMP2) Biomarker Activity (AID 2283071). To be noted: primary human keratinocytes with fibroblasts; actives raise or lower the signal. The method, boiled down: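 Human primary keratinocyte/foreskin fibroblast co-culture dosed with chemical and sampled at 24 h. TIMP-2 levels quantified by ELISA; bidirectional fitting against DMSO negative control as baseline.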

Read-out in experiment [3]: Transforming growth factor beta 1 (TGFb1), TGFB1 (gene 7040)
Briefly: BSK_KF3CT_TGFb1: BioMAP Diversity Plus: KF3CT Assay for Transforming growth factor beta 1 (TGFb1) Biomarker Activity (AID 2283072). To be noted: primary human keratinocytes with fibroblasts; actives raise or lower the signal. Summed up:
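Human keratinocyte plus foreskin fibroblast primary co-culture, dosed with chemical for 24 h. TGF-b1 quantified by ELISA. Activity fitted bidirectionally against DMSO negative control as baseline.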

Read-out in experiment [4]: C-C motif chemokine 2 (Homo sapiens) (UniProt P13500)
Briefly: BSK_KF3CT_MCP1: BioMAP Diversity Plus: KF3CT Assay for Monocyte Chemoattractant Protein 1 (MCP1/CCL2) Biomarker Activity (AID 2283073). To be noted: primary human keratinocytes with fibroblasts; actives raise or lower the signal. The method, boiled down: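 KF3CT skin co-culture (keratinocytes/foreskin fibroblasts), 24 h post-dose; MCP-1 by ELISA; gain/loss of signal fit bidirectionally vs DMSO baseline.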

Read-out in experiment [5]: Matrix Metallopeptidase 9 (MMP9), MMP9 (gene 4318)
As to the kind of experiment: BSK_KF3CT_MMP9: BioMAP Diversity Plus: KF3CT Assay for Matrix Metallopeptidase 9 (MMP9) Biomarker Activity (AID 2283074).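 As to AC50: MMP9 protein level quantified by ELISA in the co-culture.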 To be noted: primary human keratinocytes with fibroblasts; actives raise or lower the signal. Summed up: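 Keratinocyte plus foreskin fibroblast human primary skin co-culture was dosed with chemical and MMP-9 was quantified by ELISA 24 h later. Bidirectional curve fitting used DMSO as negative control and activity baseline.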

Read-out in experiment [6]: urokinase plasminogen activator (uPA), PLAU (gene 5328)
As to the kind of experiment: BSK_KF3CT_uPA: BioMAP Diversity Plus: KF3CT Assay for urokinase plasminogen activator (uPA) Biomarker Activity (AID 2283075). As to conditions: primary human keratinocytes with fibroblasts; actives raise or lower the signal. Summed up:
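Human keratinocyte plus foreskin fibroblast primary co-culture exposed to chemical for 24 h. uPA levels were quantified by ELISA, and activity was fitted bidirectionally against a DMSO negative-control baseline.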

Read-out in experiment [7]: CD40, CD40 (gene 958)
Briefly: BSK_LPS_CD40: BioMAP Diversity Plus: LPS Assay for CD40 Biomarker Activity (AID 2283076). To be noted: primary human HUVEC with PBMC; actives raise or lower the signal. The method, boiled down:
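ELISA readout of CD40 in HUVEC/PBMC co-culture (BSK_LPS system), 24 h post-dosing; bidirectional curve fit, DMSO baseline; parallel SRB total-protein staining for cytotoxicity.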

Read-out in experiment [8]: E-selectin (Homo sapiens) (UniProt P16581)
Briefly: BSK_LPS_Eselectin: BioMAP Diversity Plus: LPS Assay for Eselectin Biomarker Activity (AID 2283077). To be noted: primary human HUVEC with PBMC; actives raise or lower the signal. The method, boiled down: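 ELISA readout of E-selectin, 24 h post-dose, HUVEC + PBMC co-culture (LPS system). Gain or loss of signal vs DMSO baseline, bidirectional fit.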

Read-out in experiment [9]: Interleukin-8 (IL8), CXCL8 (gene 3576)
Briefly: BSK_LPS_IL8: BioMAP Diversity Plus: LPS Assay for Interleukin-8 (IL8) Biomarker Activity (AID 2283078). To be noted: primary human HUVEC with PBMC; actives raise or lower the signal. The method, boiled down:
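HUVEC + PBMC co-culture, LPS-activated; test chemicals dosed, IL-8 read by ELISA at 24 h. Bidirectional curve fit vs DMSO baseline (gain or loss of signal).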

The nature of experiment [10]: BSK_LPS_SRB: Viability Assessment in the BioMAP Diversity Plus: LPS Assay (AID 2283079).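 Also: total protein by sulforhodamine B absorbance as a cytotoxicity measure; measured one day after compound addition.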 As to conditions: primary human HUVEC with PBMC. Summed up: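 HUVEC + PBMC co-culture, LPS-stimulated; compound 24 h. 10% TCA fix, 0.1% SRB stain, A560. Bidirectional fit vs DMSO.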
Read-out in experiment [11]: Interleukin-1 alpha (IL1a), IL1A (gene 3552)
Briefly: BSK_LPS_IL1a: BioMAP Diversity Plus: LPS Assay for Interleukin-1 alpha (IL1a) Biomarker Activity (AID 2283080). As to conditions: primary human HUVEC with PBMC; actives raise or lower the signal. Summed up: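 HUVEC/PBMC co-culture, LPS system; 24 h after dosing; IL-1a by ELISA; gain or loss of signal fitted bidirectionally vs DMSO baseline.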

Read-out in experiment [12]: Monocyte Chemoattractant Protein-1 (MCP1), CCL2 (gene 6347)
Briefly: BSK_LPS_MCP1: BioMAP Diversity Plus: LPS Assay for Monocyte Chemoattractant Protein-1 (MCP1) Biomarker Activity (AID 2283081).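 As to AC50: secreted MCP-1 protein quantified by ELISA in culture supernatant.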 To be noted: primary human HUVEC with PBMC; actives raise or lower the signal. The method, boiled down: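 ELISA read-out of MCP-1 after 24 h chemical dosing of a human umbilical vein endothelial cell/peripheral blood mononuclear cell co-culture stimulated with LPS. Gain or loss of signal fitted relative to DMSO controls.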

A short description of experiment [13]: BSK_LPS_PGE2: BioMAP Diversity Plus: LPS Assay for Prostaglandin E2 (PGE2) Biomarker Activity (AID 2283082).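 As to AC50: secreted prostaglandin E2 measured by ELISA in LPS-stimulated co-culture.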 To be noted: primary human HUVEC with PBMC; actives raise or lower the signal. Summed up:
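HUVEC plus PBMC co-culture stimulated with LPS; secreted PGE2 quantified by ELISA 24 h after chemical dosing. Activity fitted bidirectionally against DMSO as negative control and baseline; parallel SRB total-protein staining served as cytotoxicity check.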

Read-out in experiment [14]: Macrophage colony-stimulating factor (MCSF), CSF1 (gene 1435)
Briefly: BSK_LPS_MCSF: BioMAP Diversity Plus: LPS Assay for Macrophage colony-stimulating factor (MCSF) Biomarker Activity (AID 2283083). As to conditions: primary human HUVEC with PBMC; actives raise or lower the signal. Summed up:
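HUVEC + PBMC co-culture (human primary), 24 h post-dose; M-CSF by ELISA; gain/loss of signal fitted bidirectionally vs DMSO baseline.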

Read-out in experiment [15]: Tissue Factor, F3 (gene 2152)
Briefly: BSK_LPS_TissueFactor: BioMAP Diversity Plus: LPS Assay for Tissue Factor Biomarker Activity (AID 2283084). As to conditions: primary human HUVEC with PBMC; actives raise or lower the signal. The method, boiled down: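 HUVEC/PBMC co-culture, LPS-activated; CD142 ELISA read 24 h post-dose; bidirectional curve fit vs DMSO negative control.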

Read-out in experiment [16]: Tumor necrosis factor (Homo sapiens) (UniProt P01375)
As to the kind of experiment: BSK_LPS_TNFa: BioMAP Diversity Plus: LPS Assay for Tumour Necrosis Factor alpha (TNFa) Biomarker Activity (AID 2283085).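 As to AC50: TNFa protein level quantified by ELISA in the co-culture.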 As to conditions: primary human HUVEC with PBMC; actives raise or lower the signal. Summed up:
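Human umbilical vein endothelial cells co-cultured with PBMC were exposed to test chemical and TNFa measured by ELISA 24 h after dosing. Bidirectional curve fitting was done relative to DMSO as negative control and baseline.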

Read-out in experiment [17]: Vascular cell adhesion molecule 1 (VCAM1), VCAM1 (gene 7412)
Briefly: BSK_LPS_VCAM1: BioMAP Diversity Plus: LPS Assay for Vascular cell adhesion molecule 1 (VCAM1) Biomarker Activity (AID 2283086). As to conditions: primary human HUVEC with PBMC; actives raise or lower the signal. The method, boiled down:
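Human umbilical vein endothelial cells co-cultured with peripheral blood mononuclear cells under LPS stimulation were exposed to test chemical for 24 h. VCAM-1 levels were then measured by ELISA, with bidirectional curve fitting relative to DMSO as negative control and baseline.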

Read-out in another experiment: CD38, CD38 (gene 952)
Briefly: BSK_SAg_CD38: BioMAP Diversity Plus: SAg Assay for CD38 Biomarker Activity (AID 2283087). As to conditions: primary human HUVEC with PBMC; actives raise or lower the signal. Summed up: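 Fluorescence ELISA of cell-surface CD38 served as the read-out, with either increase or decrease fitted against DMSO controls. Cells were a human umbilical vein endothelium plus PBMC co-culture under SEB/TSST-1 stimulation, measured 24 h after dosing.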

Read-out in experiment [18]: CD40, CD40 (gene 958)
As to the kind of experiment: BSK_SAg_CD40: BioMAP Diversity Plus: SAg Assay for CD40 Biomarker Activity (AID 2283088). As to conditions: primary human HUVEC with PBMC; actives raise or lower the signal. The method, boiled down: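 HUVEC/PBMC co-culture, 24 h post-dose; CD40 by ELISA, fluorescence intensity; bidirectional fit vs DMSO negative control.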

Read-out in a further experiment: CD69, CD69 (gene 969)
As to the kind of experiment: BSK_SAg_CD69: BioMAP Diversity Plus: SAg Assay for CD69 Biomarker Activity (AID 2283089).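 As to AC50: cell surface CD69 protein quantified by ELISA with fluorescence detection.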 As to conditions: primary human HUVEC with PBMC; actives raise or lower the signal. Summed up: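 ELISA, fluorescence read-out: CD69 on human umbilical vein endothelial cell + PBMC co-culture, 24 h post-dosing. Gain or loss of signal fitted bidirectionally against DMSO baseline.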

SMILES strings stand for the structures. Values joined by “and” are separate entries in the source; they are usually repeats but may differ in a detail not shown here. Equal entries are not always repeated. Some structures have more than one record in an assay (separate samples or runs), and their calls can disagree. Active and inactive are the calls of the source. The calls were made as follows: active = hit-call score of the fitted dose curve at least 0.9, where 1 is the maximum; inactive = score below 0.9.

Chain of Tumor necrosis factor (Homo sapiens) (P01375 whole entry, looked up): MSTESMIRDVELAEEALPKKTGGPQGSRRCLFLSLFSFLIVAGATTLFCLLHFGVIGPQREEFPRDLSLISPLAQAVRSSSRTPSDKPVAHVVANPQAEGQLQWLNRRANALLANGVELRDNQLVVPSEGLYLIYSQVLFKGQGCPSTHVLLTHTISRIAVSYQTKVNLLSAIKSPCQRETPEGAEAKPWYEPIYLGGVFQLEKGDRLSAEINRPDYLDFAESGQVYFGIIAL
Chain of E-selectin (Homo sapiens) (P16581 whole entry, looked up): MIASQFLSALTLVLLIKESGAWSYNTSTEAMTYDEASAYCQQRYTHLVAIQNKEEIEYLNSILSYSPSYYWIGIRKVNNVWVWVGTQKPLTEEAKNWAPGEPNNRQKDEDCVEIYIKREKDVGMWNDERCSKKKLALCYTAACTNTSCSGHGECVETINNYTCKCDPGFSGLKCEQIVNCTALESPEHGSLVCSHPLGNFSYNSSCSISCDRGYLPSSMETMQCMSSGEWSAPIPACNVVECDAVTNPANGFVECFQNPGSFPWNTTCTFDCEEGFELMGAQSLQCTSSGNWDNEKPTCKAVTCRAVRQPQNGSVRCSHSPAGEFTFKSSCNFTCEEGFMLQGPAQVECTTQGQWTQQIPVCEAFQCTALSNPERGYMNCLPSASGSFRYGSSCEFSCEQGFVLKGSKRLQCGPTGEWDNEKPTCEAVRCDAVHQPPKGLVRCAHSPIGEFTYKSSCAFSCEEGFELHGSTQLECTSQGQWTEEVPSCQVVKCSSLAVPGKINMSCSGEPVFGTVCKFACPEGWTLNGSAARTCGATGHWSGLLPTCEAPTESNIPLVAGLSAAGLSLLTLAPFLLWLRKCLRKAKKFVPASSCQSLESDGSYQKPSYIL

In the case of `C=CCC1=C(C)C(OC(=O)C2C(C=C(C)C)C2(C)C)CC1=O` (stereo not given), the AC50 in experiment [1] is 34.3 µM (active) and 38.6 µM (active); in experiment [2] it was 31.1 µM (active) and 32.9 µM (active) and 26.7 µM (active); in experiment [3] it was 26.6 µM (active) and 33.3 µM (active) and 21 µM (active); in experiment [4], 33.6 µM (active) and 36.4 µM (active) and 28.4 µM (active); in experiment [5], 33.6 µM (active) [middle of 4 runs]; in [6], 33.8 µM (active) and 33.3 µM (active). Besides, the AC50 in the experiment with CD40, CD40 (gene 958) [7] was 24.2 µM (active) and 21 µM (active) and 27.6 µM (active); in experiment [8] it was 31.5 µM (active) and 33.3 µM (active) and 33.1 µM (active); in experiment [9] it was 32 µM (active) [middle of 4 runs]; in [10] it was 33.1 µM (active) [middle of 4 runs]; in experiment [11], 34.3 µM (active) [middle of 4 runs]; in experiment [12], 35.7 µM (active) [middle of 4 runs]. The AC50 was 33.7 µM (active) and 5.54 µM (active) in experiment [13]; 24.4 µM (active) [middle of 4 runs] in experiment [14]; 33.8 µM (active) and 31.9 µM (active) in experiment [15]; 34.3 µM (active) [middle of 4 runs] in experiment [16]; 31 µM (active) [middle of 4 runs] in experiment [17]; 30.5 µM (active) and 34.3 µM (active) and 31.6 µM (active) with CD38, CD38 (gene 952). In addition, the AC50 is 31.7 µM (active) [middle of 4 runs] with CD40, CD40 (gene 958) [18] and 30.1 µM (active) [middle of 4 runs] with CD69, CD69 (gene 969). For the same compound, the outcome in [1] was “inactive”; in [2], “inactive”; in [3], “inactive”; in [4] it was “inactive”; in experiment [6] it was “inactive”; with CD40, CD40 (gene 958) [7] it was “inactive”. In addition, the result in experiment [8], in experiment [13] and in experiment [15] was inactive.
As to `CC1COC(Cn2cncn2)(c2ccc(Oc3ccc(Cl)cc3)cc2Cl)O1` (stereo not given), the AC50 in [1] was 38 µM (active); in [2] it was 26.7 µM (active); in experiment [3] it was 34.5 µM (active); in experiment [4], 34.4 µM (active); in [5], 31.1 µM (active); in experiment [6], 33.9 µM (active). In addition, the AC50 with CD40, CD40 (gene 958) [7] was 17.3 µM (active); in experiment [8], 20 µM (active); in experiment [9], 28.6 µM (active); in experiment [10] it was 28.8 µM (active); in [11], 32 µM (active); in experiment [12], 31.7 µM (active). The AC50 in [13] was 172 nM (active); in experiment [14] it was 27.6 µM (active); in experiment [15] it was 30.2 µM (active); in experiment [16], 31.5 µM (active); in experiment [17] it was 29.7 µM (active); in the experiment with CD38, CD38 (gene 952), 19.4 µM (active). Further, the AC50 is 18.4 µM (active) in the experiment with CD40, CD40 (gene 958) [18] and 18.8 µM (active) in the experiment with CD69, CD69 (gene 969).
On to `O=C(O)c1nc(Cl)ccc1Cl`, for which the AC50 in experiment [1] was 0.148 µM (active). The result in experiment [1], in experiment [2], in experiment [3], in experiment [4], in experiment [5] and in experiment [6] was inactive. The outcome in the experiment with CD40, CD40 (gene 958) [7] is “inactive”; in experiment [8] it was “inactive”; in experiment [9], “inactive”; in [10] it was “inactive”; in experiment [11] it was “inactive”; in [12] it was “inactive”. The outcome is “inactive” in experiment [13]; “inactive” in experiment [14]; “inactive” in experiment [15]; “inactive” in experiment [16]; “inactive” in experiment [17]; “inactive” with CD38, CD38 (gene 952). The outcome was “inactive” with CD40, CD40 (gene 958) [18] and “inactive” with CD69, CD69 (gene 969).
